# Measured values: ChEMBL document CHEMBL3988442, “University of Dundee, Small-Polar-MMV Screening Library” (2021)
# Values joined by “and” are separate entries in the source; they are usually repeats but may differ in a detail not shown here. Equal values may be shown once. Out of some 38,000 compounds screened, about 1,200 (3.2%) showed an effect of 50% or more. The median lay at about -58%. This is one part of a sample in which strong results are shown more often than they occur.
# System: Plasmodium falciparum
# Assay: Calibr Malaria Delayed Death Assay SOP
# Format: functional, organism-based
# Design: scale not given: in the data most compounds retested in dose-response had high values
# Conditions: concentration 4.99e-06 (unit not given; other assays of the set use mol/L)
Compound,Percent Effect,Percent Effect (4.99 µM)
CO[C@@H]1CCN(c2ncc(F)cn2)[C@@H]2CN(Cc3cccnc3)C[C@@H]21.O=C(O)C(F)(F)F.O=C(O)C(F)(F)F.O=C(O)C(F)(F)F,-59.6%,
Nc1ncncc1-c1noc([C@@H]2CCCN2CCCc2ccccc2)n1,-66.01%,
O=C(O)C(F)(F)F.O=C(O)[C@]12CCCN(Cc3ccsc3)C[C@H]1CN(c1ncccn1)C2,-238.9%,
CCCN(Cc1ccccn1)Cc1ccccc1OC,-102.5%,
CC(C)c1cc(C(=O)N2C[C@H]3CC[C@@H]2CN(Cc2ccccn2)C3)no1,-200.1%,
CCc1ccc(C(C)NCc2nccn2Cc2ccccc2)o1 (stereo not drawn),-17.05%,
CN1CCO[C@@H]2CN(S(=O)(=O)c3ccccc3)C[C@@H]2C1.O=C(O)C(F)(F)F,-22.42%,
Cc1ccnc(NC(=O)c2[nH]nc(C(C)C)c2Br)c1,72.66%,
COC(=O)C(C)(C)NC(=O)c1cnc(Cc2ccc(F)cc2)s1,74.7%,
CN(CC1(CO)CCCC1)C(=O)c1cc(COc2ccccc2F)[nH]n1,-12.3%,
COCCC1CCCCN1C(=O)c1coc(COc2ccccc2F)n1 (stereo not drawn),,-24.51% and -14.95%
O=C(NCc1ccco1)[C@H]1C[C@H]2OCC[C@H]2N(C(=O)c2ccnnc2)C1,-30.68%,
Cc1csc2ncc(-c3ccnc(N4CCC[C@@H]4CO)n3)c(=O)n12,-191.9%,
CC(C#N)CSc1ccccc1NCC(=O)NC1CCCCC1 (stereo not drawn),-62.9%,
CC(=O)NCCC1CCCCN1S(=O)(=O)c1cccc(C#N)c1 (stereo not drawn),-38.39%,
Nc1nc2c(c(NCc3cnc4c(c3)CCC4)n1)CCNC2,-34.51%,
Cc1ccc(C(=O)N2CC[C@@]3(O)CCCC[C@H]3C2)cc1,-98.64%,
NC(=O)COc1ccc(CN2CCNC(C(=O)NC3CC3)C2)cc1Cl (stereo not drawn),-16.07%,
COc1c(C)cnc(CNC(=O)c2cnc3onc(C)c3c2)c1C,-29.67%,
O=C(C[C@@H]1COC[C@H]2CN(Cc3ccccc3)C[C@@H]12)N1CCCC1.O=C(O)C(F)(F)F,-13.07%,
O=C(C1CCC1)N1CCC(C(=O)N2CCC(c3ccc(F)cc3)C2)CC1 (stereo not drawn),-81.93%,
CS(=O)(=O)N1CCN(C(=O)c2cc(-c3ccc(Br)s3)n[nH]2)CC1,2.289%,
COCc1noc(Cn2c(C3CC3)nc3ccccc32)n1,-91.38%,
Fc1ccc(C2(CNC3=NCCN3)CCCC2)cc1.I,83.26%,
CN(C)C(=O)c1nn(C)c2c1CN(Cc1cccs1)C2.O=C(O)C(F)(F)F.O=C(O)C(F)(F)F,-31.31%,

Compound,Percent Effect,Percent Effect (4.99 µM)
Cc1cnn(C2CCCN(C(=O)c3ccc(-n4ccnc4)cc3)C2)c1 (stereo not drawn),-131.1%,
CC(C)c1cc(NC(=O)CN2CCCC2Cn2cncn2)on1 (stereo not drawn),-56.31%,
CCn1c(SCC(=O)O)nnc1C(C)NC(=O)c1ccc(Cl)cc1 (stereo not drawn),-146.1%,
COCCN(C)c1nc(-c2ccncc2)nc2c1CCN(C(C)=O)C2,-64.34%,
O=C(NC1CC2(CCN(CCO)CC2)Oc2ccccc21)c1csnn1 (stereo not drawn),-18.14%,
COc1ccc2cnn(CC(=O)NC3CCCCC3)c(=O)c2c1OC,-20.95%,
O=C(NCCc1c[nH]c2ccc(F)cc12)C1(n2cnnn2)CCCCC1,0.821%,
Cc1cc(C)cc(S(=O)(=O)NCC2CNCCOC2)c1 (stereo not drawn),6.797%,
O=C(c1ccc(Cn2cccc2)cc1)N1CCN(CCO)CC1,-124.1%,
Cc1ncc(CN2CCC(c3ccnn3C)CC2)n1-c1ccccc1,30.79%,
Cc1sc(CS(C)(=O)=O)nc1-c1ccc(Cl)cc1,-81.11%,
CC1c2ncc(Cn3cccn3)n2CCN1S(C)(=O)=O.O=C(O)C(F)(F)F (stereo not drawn),-110.2%,
O=C(O)C1(Cc2ccccc2F)CCCN(c2ncnc3[nH]ccc23)C1 (stereo not drawn),-54.27%,
O=c1c2ccc(Cl)cc2ncn1CCCN1CCCCC1CO (stereo not drawn),-12.14%,
Cc1cc(F)c(S(=O)(=O)Nc2ccn(CCC#N)n2)cc1F,-82.35%,
c1cncc(-c2nc(C3CC3)ncc2-c2ccnc(N3CCCC3)n2)c1,-168.7%,
COc1ccc(-c2ccc(C3CNCCO3)nc2)cc1.Cl (stereo not drawn),63.33%,
Cn1nc(CN2CCC(c3ccncc3)CC2)c2c(Cl)cccc21,-16.19%,
COC(=O)NCC(=O)NCC1(c2c(F)cccc2F)CCCC1,68.39%,
CNc1nnc(SCc2nnc(C(C)(C)C)o2)s1,-74.95%,
COc1ccc2nnc(C(=O)NCC3CCCC3)nc2c1,-78.39%,
CN(C)CCn1c(=O)n(C)c(=O)c2ccccc21.Cl,-12.02%,
COC(=O)CNC(=O)C(C)Oc1ccccc1C(F)(F)F (stereo not drawn),-63.42%,
CC(C)C(N)CNS(=O)(=O)Cc1cccc2cccnc12.Cl (stereo not drawn),3.917%,
CC(O)CN1CCc2[nH]nc(C(c3ccccc3)c3ccccc3)c2C1 (stereo not drawn),40.85%,

Compound,Percent Effect,Percent Effect (4.99 µM)
CC(=O)N(C)C(c1cccc(F)c1)c1ccccn1 (stereo not drawn),-75.26%,
CNC(=O)[C@@H]1C[C@@H]2CCN(Cc3ccoc3)C[C@H]2O1,-25.74%,
CC(O)CN1CCc2onc(-c3ccccc3F)c2C1 (stereo not drawn),-120.6%,
COCCN(CC1CCCN(C2Cc3ccccc3C2)C1)C(=O)CO (stereo not drawn),58.68%,
Cc1ccc(-c2nc(CNC(C)CCO)[nH]c2-c2ccccn2)cc1 (stereo not drawn),85.22%,
CCC(=O)N1CCC2(COCc3cnc(N4CCOCC4)nc32)C1 (stereo not drawn),-52.14%,
NC(=O)CCC1CCCN(c2ccc3c(Cl)ccnc3c2F)C1 (stereo not drawn),-15.33%,
Cc1cccc(COC2COC3(CCN(Cc4ccoc4)CC3)C2)n1 (stereo not drawn),-18.84%,
COCCc1noc(C2CCCN(c3nc(N)nc4c3CCCC4)C2)n1 (stereo not drawn),-100.3%,
CCOc1cccc(C(C)NCc2c(C)nn(C)c2N(C)C)c1 (stereo not drawn),-4.179%,
Clc1cc(CN2CCCN3CCCC3C2)c2ncccc2c1 (stereo not drawn),88.94%,
Cc1c(C(=O)NCC(C)(C)S(C)(=O)=O)cccc1-c1ccccn1,-72.33%,
COCCC1(CNC(=O)Nc2ccnc(C)c2)CCCC1,72.21%,
Cc1cnn(CC2CN(Cc3nc(-c4ccco4)no3)CCO2)c1 (stereo not drawn),-38.17%,
COCC1CN(C(=O)Cc2cccs2)Cc2nnn(CC3CC3)c21 (stereo not drawn),-20.67%,
CN1CCOC(CNCc2cccc(OCC(F)(F)F)c2)C1 (stereo not drawn),11.83%,
CC(=O)Nc1ccc(CNCC(O)c2ccccc2)cc1 (stereo not drawn),6.789%,
O=C(Cc1cccnc1)NCCSc1ccccc1F,-31.8%,
CCOCCN1CCN(C(C)C(=O)Nc2ccnn2C(C)C)CC1 (stereo not drawn),-116%,
Cc1cncc(C2CCCN(CC3CCC3)C2)n1 (stereo not drawn),-16.18%,
CCN(CC)CCn1cnc(-c2ccccc2)c1-c1ncc[nH]1,-50.85%,
O=S(=O)(NCCN1CC=CC1)c1ccc(Cl)cc1,75.13%,
Cc1nc2n(n1)CC(NCc1ccc(Cl)c3cccnc13)CC2 (stereo not drawn),12.21%,
